The text below walks through data of PubChem BioAssay (EPA / NIEHS).

For assay [1], the target named is Estrogen receptor (Homo sapiens) (UniProt P03372). In words: OT_ERa_GFPERaERE_0120: Odyssey Thera (OT) 2-hour HeLa Transcription Induction Assay for Estrogen Receptor (AID 2283382). The gist of the method:
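Cells (human cervical HeLa) receive compound, incubate 2 hours, then are imaged for fluorescent reporter induction. Images are quantified by high content analysis, and activity is fitted as gain of signal against DMSO.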

Assay [2] deals with Retinoic acid receptor RXR-alpha (Homo sapiens) (UniProt P19793). The experiment in a line: OT_NURR1_NURR1RXRa_0480: Odyssey Thera (OT) 8-hour HEK293T Protein Complementation Assay for Nurr1/retinoid X receptor (RXR) (AID 2283385). Put shortly:
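Interaction of bait and prey reconstitutes a functional reporter, whose fluorescence was measured in HEK293T cells dosed with compound for 8 hours. Signal gain relative to DMSO defined the single endpoint.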

The target is the same in assay [3]. In words: OT_NURR1_NURR1RXRa_1440: Odyssey Thera (OT) 24-hour HEK293T Protein Complementation Assay for Nurr1/retinoid X receptor (RXR) (AID 2283386). The gist of the method: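 Steps: fragment-tagged Nurr1 and RXRα expressed in HEK293T; compounds added; after 24 h, complemented reporter quantified by fluorescence intensity; signal increase over DMSO fitted as the single endpoint.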

Assay [4] deals with Peroxisome proliferator-activated receptor gamma (Homo sapiens) (UniProt P37231). In words: OT_PPARg_PPARgSRC1_0480: Odyssey Thera (OT) 8-hour Protein-Complementation Assay for Peroxisome Proliferator-activated Receptor Gamma / SRC-1 Co-activator (AID 2283387).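 Note: nuclear to cytoplasmic split Venus YFP fluorescence ratio reporting PPARg SRC-1 interaction.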 The gist of the method:
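Read-out: 488 nm N/C fluorescence ratio from complemented Venus YFP fragments, ≥350 cells per image, gain-of-signal fitted against DMSO baseline. Fusions of PPARg/SRC-1 with IFP1/IFP2 expressed transiently in HEK293T; compounds applied 8 h.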

For assay [5] the target is unchanged. In words: OT_PPARg_PPARgSRC1_1440: Odyssey Thera (OT) 24-hour Protein-Complementation Assay for Peroxisome Proliferator-activated Receptor Gamma/ SRC-1 Co-activator (AID 2283388).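 Note: nuclear to cytoplasmic ratio of reconstituted Venus YFP fluorescence in fixed imaged cells.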 The gist of the method:
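Readout: nuclear-to-cytoplasmic 488 nm fluorescence ratio, ≥350 cells per image, 8 images per well, after 24 h compound exposure of HEK293T expressing PPARg/SRC-1 split-YFP fusions. Activity fitted in positive direction against DMSO.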

Read-out in assay [6]: Tumor necrosis factor receptor superfamily member 6 (Homo sapiens) (UniProt P25445)
In words: LTEA_HepaRG_FAS: Life Technologies and Expression Analysis (LTEA) Assay for Fas cell surface death receptor (FAS) using HepaRG (AID 2283447; active = hit-call score of the fitted dose curve at least 0.9, where 1 is the maximum; inactive = score below 0.9). As to conditions: mRNA level, 48 h; actives raise or lower the signal. The gist of the method:
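Differentiated human HepaRG cells, pre-cultured 48 h, were exposed in duplicate for 48 h to 8-point half-log concentrations (top 100 uM, 0.5% DMSO) in serum-free induction medium; FAS mRNA measured by qRT-PCR, normalized to ACTB/GAPDH/POLR2A, bidirectional fit versus DMSO.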

Read-out in assay [7]: Fatty acid synthase (Homo sapiens) (UniProt P49327)
The experiment in a line: LTEA_HepaRG_FASN: Life Technologies and Expression Analysis (LTEA) Assay for Fatty Acid Synthase (FASN) using HepaRG (AID 2283448; active = hit-call score of the fitted dose curve at least 0.9, where 1 is the maximum; inactive = score below 0.9). Conditions: mRNA level, 48 h; actives raise or lower the signal. The gist of the method: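 Cells were plated, cultured 48 h, switched to serum-free induction medium, then dosed in duplicate (max 100 uM, half-log dilutions, 0.5% DMSO) for 48 h. RNA was then isolated and FASN quantified by qRT-PCR.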

Read-out in assay [8]: Cyclin D2 (CCND2), CCND2 (gene 894)
The experiment in a line: LTEA_HepaRG_CCND2: Life Technologies and Expression Analysis (LTEA) Assay for Cyclin D2 (CCND2) using HepaRG (AID 2283449; active = hit-call score of the fitted dose curve at least 0.9, where 1 is the maximum; inactive = score below 0.9;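 note: CCND2 transcript measured by TaqMan qRT-PCR and normalised to three housekeeping genes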). Conditions: mRNA level, 48 h; actives raise or lower the signal. The gist of the method:
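In this HepaRG study, an eight-point concentration series (max 100 uM, 0.5% DMSO) is applied for 48 h. CCND2 mRNA change is derived by qRT-PCR normalised to ACTB, GAPDH and POLR2A.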

Read-out in assay [9]: Cyclin Dependent Kinase Inhibitor 1A (CDKN1A), CDKN1A (gene 1026)
In words: LTEA_HepaRG_CDKN1A: Life Technologies and Expression Analysis (LTEA) Assay for Cyclin Dependent Kinase Inhibitor 1A (CDKN1A) using HepaRG (AID 2283450; active = hit-call score of the fitted dose curve at least 0.9, where 1 is the maximum; inactive = score below 0.9). Conditions: mRNA level, 48 h; actives raise or lower the signal. The gist of the method:
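HepaRG, 48 h dosing, 8-pt half-log series from 100 uM top, 0.5% DMSO vehicle, duplicates. Readout: TaqMan qRT-PCR of CDKN1A transcript, housekeeping-normalized (ACTB, GAPDH, POLR2A). Up/down curve fit relative to DMSO.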

Assay [10] in a line: CEETOX_H295R_11DCORT: CeeTox H295R High-throughput Steroidogenesis Assay for 11-Deoxycortisol (11DCORT) (AID 2283432; active = hit-call score of the fitted dose curve at least 0.9, where 1 is the maximum; inactive = score below 0.9;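 for AC50: human adrenal H295R cells prestimulated with 10 µM forskolin for 48 h; 11-deoxycortisol secreted into the medium measured by LC-MS/MS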). Conditions: actives raise or lower the signal. Put shortly: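 H295R cells; 10 uM forskolin prestim 48 h; compound in 0.1% DMSO 48 h; media extracted with MTBE; 11-deoxycortisol by LC-MS/MS, 7-point standard curve; gain/loss vs DMSO baseline; viability by MTT in same wells.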

Assay [11] in a line: CEETOX_H295R_OHPREG: CeeTox H295R High-throughput Steroidogenesis Assay for OH-Pregnenolone (OHPREG) (AID 2283434; active = hit-call score of the fitted dose curve at least 0.9, where 1 is the maximum; inactive = score below 0.9). As to conditions: actives raise or lower the signal. Put shortly: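 Readout: HPLC-MS/MS of 17alpha-hydroxypregnenolone in medium after 48 h chemical exposure of H295R cells pretreated with forskolin. Values fitted bidirectionally relative to DMSO; chemicals reducing viability to 20–70% were retested after 10-fold dilution.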

Assay [12] is described as follows: CEETOX_H295R_OHPROG: CeeTox H295R High-throughput Steroidogenesis Assay for OH-Progesterone (OHPROG) (AID 2283435; active = hit-call score of the fitted dose curve at least 0.9, where 1 is the maximum; inactive = score below 0.9). Conditions: actives raise or lower the signal. The gist of the method:
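Steps: seed H295R cells and adhere overnight; stimulate with 10 uM forskolin for 48 h; replace with chemical-containing medium (0.1% DMSO) for 48 h; extract medium with MTBE; quantify 17alpha-hydroxyprogesterone by reverse-phase C18 HPLC-MS/MS against a 7-point curve.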

Assay [13] is described as follows: CEETOX_H295R_ANDR: CeeTox H295R High-throughput Steroidogenesis Assay for Androstenedione (ANDR) (AID 2283436; active = hit-call score of the fitted dose curve at least 0.9, where 1 is the maximum; inactive = score below 0.9;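 note: human H295R adrenal cells exposed for 48 h with androstenedione measured in medium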). Conditions: actives raise or lower the signal. The gist of the method:
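Steroidogenesis in H295R adrenal cells after 48 h dosing; androstenedione quantified by LC-MS/MS, with DMSO as negative control and baseline for bidirectional curve fitting.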

Assay [14] is described as follows: CEETOX_H295R_CORTISOL: CeeTox H295R High-throughput Steroidogenesis Assay for Cortisol (AID 2283438; active = hit-call score of the fitted dose curve at least 0.9, where 1 is the maximum; inactive = score below 0.9;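 note: cortisol secreted into medium quantified by LC-MS/MS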). As to conditions: actives raise or lower the signal. The gist of the method: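 Cortisol synthesis by H295R cells is measured 48 h after chemical dosing, following a 48 h stimulation with 10 uM forskolin. Hormone is extracted and quantified by HPLC-MS/MS, and activity is fitted bidirectionally against the DMSO control.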

Assay [15] in a line: CEETOX_H295R_DOC: CeeTox H295R High-throughput Steroidogenesis Assay for DOC (AID 2283439; active = hit-call score of the fitted dose curve at least 0.9, where 1 is the maximum; inactive = score below 0.9). As to conditions: actives raise or lower the signal. Put shortly: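 Steps: seed H295R, adhere overnight; 10 uM forskolin 48 h; replace with chemical medium (0.1% DMSO) 48 h; collect medium, MTBE extraction, HPLC-MS/MS for DOC. Viability then checked by MTT; cytotoxic chemicals diluted until viability ≥70%.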

Assay [16] is described as follows: CEETOX_H295R_PROG: CeeTox H295R High-throughput Steroidogenesis Assay for Progesterone (PROG) (AID 2283442; active = hit-call score of the fitted dose curve at least 0.9, where 1 is the maximum; inactive = score below 0.9;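 for AC50: human H295R adrenal cells primed with 10 µM forskolin before dosing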). Conditions: actives raise or lower the signal. Put shortly: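 Progesterone read-out: HPLC-MS/MS on MTBE extracts of conditioned medium after 48 h chemical exposure of forskolin-primed (10 uM, 48 h) H295R cells. Gain or loss of signal was fitted relative to DMSO baseline.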

The structures appear in SMILES notation. Records with an inconclusive call do not appear. More than one record can exist for a structure, and the calls need not agree. Active and inactive are the calls of the source. Rule for the calls, unless noted: active = hit-call score of the fitted dose curve at least 0.9, where 1 is the maximum; inconclusive = response in the unintended direction; inactive = score below 0.9.

Chain of Retinoic acid receptor RXR-alpha (Homo sapiens) (P19793 whole entry, looked up): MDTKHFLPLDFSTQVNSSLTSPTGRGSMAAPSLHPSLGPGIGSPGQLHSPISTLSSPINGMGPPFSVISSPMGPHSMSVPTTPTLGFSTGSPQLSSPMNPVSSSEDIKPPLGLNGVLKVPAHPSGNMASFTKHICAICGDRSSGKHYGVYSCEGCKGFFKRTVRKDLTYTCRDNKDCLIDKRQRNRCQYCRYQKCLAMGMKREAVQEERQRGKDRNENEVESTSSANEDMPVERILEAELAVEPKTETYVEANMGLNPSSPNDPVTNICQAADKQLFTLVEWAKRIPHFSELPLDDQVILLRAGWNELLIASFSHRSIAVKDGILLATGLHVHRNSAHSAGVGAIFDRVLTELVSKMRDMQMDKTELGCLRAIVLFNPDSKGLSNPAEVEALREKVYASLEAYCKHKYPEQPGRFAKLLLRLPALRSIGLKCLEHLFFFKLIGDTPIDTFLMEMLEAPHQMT
Chain of Estrogen receptor (Homo sapiens) (P03372 whole entry, looked up): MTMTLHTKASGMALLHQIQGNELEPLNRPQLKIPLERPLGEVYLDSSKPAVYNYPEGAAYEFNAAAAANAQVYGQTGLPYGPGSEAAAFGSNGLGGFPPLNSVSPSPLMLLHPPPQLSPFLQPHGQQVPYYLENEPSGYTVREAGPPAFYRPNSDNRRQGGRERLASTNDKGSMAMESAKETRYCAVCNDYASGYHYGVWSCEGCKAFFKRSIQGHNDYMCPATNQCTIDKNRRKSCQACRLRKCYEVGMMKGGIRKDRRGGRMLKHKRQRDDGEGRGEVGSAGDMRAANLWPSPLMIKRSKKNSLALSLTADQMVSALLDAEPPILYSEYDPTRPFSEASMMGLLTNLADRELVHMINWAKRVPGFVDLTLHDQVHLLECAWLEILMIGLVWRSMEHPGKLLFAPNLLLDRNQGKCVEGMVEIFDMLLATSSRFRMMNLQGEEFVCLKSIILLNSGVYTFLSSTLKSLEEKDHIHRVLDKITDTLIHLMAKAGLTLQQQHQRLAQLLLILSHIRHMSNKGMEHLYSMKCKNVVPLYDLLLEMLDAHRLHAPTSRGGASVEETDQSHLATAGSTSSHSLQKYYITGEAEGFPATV
Chain of Fatty acid synthase (Homo sapiens) (P49327 whole entry, looked up): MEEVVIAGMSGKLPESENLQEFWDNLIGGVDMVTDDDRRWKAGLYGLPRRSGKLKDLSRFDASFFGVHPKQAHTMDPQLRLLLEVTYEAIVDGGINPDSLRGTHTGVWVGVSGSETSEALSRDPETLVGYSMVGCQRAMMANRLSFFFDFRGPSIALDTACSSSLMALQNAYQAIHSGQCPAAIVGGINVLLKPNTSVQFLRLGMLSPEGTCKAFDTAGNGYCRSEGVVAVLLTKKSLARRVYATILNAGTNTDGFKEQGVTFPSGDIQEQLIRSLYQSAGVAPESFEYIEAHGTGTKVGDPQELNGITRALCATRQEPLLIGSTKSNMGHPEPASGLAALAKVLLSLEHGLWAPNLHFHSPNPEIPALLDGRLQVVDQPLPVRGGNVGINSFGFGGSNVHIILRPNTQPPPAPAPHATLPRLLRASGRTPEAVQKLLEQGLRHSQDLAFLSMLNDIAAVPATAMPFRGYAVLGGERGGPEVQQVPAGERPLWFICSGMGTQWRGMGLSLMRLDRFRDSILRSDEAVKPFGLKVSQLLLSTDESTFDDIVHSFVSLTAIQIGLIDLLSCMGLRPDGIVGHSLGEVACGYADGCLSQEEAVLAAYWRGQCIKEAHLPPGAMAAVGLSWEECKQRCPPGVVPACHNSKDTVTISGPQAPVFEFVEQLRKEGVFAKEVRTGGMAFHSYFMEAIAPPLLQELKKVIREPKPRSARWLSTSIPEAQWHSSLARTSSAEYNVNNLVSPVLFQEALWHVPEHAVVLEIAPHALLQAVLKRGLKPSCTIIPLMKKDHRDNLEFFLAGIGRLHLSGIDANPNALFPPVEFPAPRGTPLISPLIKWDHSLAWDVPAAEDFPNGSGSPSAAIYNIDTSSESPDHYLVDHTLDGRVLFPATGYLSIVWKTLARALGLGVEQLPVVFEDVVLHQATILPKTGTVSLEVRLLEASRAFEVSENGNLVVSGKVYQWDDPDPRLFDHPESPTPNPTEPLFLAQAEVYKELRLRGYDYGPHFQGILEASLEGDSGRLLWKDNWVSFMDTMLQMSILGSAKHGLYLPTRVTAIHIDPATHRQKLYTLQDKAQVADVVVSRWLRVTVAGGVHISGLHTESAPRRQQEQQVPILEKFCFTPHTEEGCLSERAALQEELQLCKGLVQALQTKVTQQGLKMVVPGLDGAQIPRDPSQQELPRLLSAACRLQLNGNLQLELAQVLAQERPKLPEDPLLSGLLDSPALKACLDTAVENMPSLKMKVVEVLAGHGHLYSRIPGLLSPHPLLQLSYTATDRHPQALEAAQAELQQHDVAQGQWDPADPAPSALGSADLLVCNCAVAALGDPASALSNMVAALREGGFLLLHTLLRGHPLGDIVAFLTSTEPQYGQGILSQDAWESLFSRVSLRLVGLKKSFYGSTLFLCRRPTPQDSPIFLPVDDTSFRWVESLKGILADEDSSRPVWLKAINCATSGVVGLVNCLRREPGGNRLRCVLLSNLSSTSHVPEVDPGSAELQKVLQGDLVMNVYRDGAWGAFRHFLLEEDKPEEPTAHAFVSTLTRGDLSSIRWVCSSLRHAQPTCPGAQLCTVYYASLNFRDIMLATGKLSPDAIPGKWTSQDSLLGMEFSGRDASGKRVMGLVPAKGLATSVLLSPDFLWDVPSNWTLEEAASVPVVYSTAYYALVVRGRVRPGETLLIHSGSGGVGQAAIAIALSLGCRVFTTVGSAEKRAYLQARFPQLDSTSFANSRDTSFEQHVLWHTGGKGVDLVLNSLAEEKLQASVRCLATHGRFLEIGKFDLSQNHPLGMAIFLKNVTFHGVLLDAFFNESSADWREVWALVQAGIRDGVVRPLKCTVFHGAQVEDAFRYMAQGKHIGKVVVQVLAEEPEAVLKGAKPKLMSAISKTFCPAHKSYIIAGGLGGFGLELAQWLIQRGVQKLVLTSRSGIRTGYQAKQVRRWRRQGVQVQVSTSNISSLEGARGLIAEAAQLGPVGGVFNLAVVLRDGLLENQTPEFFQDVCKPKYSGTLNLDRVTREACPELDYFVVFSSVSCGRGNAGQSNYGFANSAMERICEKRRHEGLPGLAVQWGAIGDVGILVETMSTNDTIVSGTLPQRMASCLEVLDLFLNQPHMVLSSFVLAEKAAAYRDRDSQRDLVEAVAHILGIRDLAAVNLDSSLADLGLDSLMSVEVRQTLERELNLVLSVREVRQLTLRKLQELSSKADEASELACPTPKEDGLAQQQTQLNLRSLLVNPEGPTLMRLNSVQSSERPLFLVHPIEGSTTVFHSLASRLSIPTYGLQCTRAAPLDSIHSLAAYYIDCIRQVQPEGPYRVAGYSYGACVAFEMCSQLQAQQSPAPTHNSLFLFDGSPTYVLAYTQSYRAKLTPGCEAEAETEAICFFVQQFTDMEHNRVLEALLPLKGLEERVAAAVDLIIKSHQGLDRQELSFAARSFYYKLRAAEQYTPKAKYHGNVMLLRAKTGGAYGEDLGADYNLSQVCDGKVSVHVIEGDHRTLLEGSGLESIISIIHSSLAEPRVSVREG
Chain of Peroxisome proliferator-activated receptor gamma (Homo sapiens) (P37231 whole entry, looked up, the tested form may be a part): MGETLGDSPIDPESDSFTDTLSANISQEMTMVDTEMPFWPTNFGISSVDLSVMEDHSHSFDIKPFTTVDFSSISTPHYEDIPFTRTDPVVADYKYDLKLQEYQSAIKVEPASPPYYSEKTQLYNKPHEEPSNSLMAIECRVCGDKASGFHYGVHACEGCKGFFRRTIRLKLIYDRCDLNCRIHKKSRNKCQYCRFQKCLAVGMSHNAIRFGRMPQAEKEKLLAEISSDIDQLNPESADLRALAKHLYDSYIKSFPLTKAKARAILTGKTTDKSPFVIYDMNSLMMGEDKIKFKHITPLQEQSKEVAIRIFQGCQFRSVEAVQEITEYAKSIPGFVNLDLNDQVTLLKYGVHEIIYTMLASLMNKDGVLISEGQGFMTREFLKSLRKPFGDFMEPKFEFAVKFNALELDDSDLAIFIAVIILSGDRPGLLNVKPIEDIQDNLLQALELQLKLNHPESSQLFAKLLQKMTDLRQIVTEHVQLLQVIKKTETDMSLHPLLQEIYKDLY

Take `C1CCCNCC1`: the call in [1], in assay [2], in [3], in assay [4] and in assay [5] was inactive.

Take `CCCCCCCCCCO[C@@H]1O[C@H](CO)[C@@H](O)[C@H](O)[C@H]1O`: the call in assay [1], in [2], in [3] and in [5] was inactive.

For the molecule `C=C(C)C(N)=O`, the outcome in assay [1], in assay [2], in assay [3], in assay [4], in assay [5] and in assay [6] was inactive. Besides, the outcome in [7], in [8] and in [9] was inactive.

For `CNC(=C[N+](=O)[O-])NCCSCc1ccc(CN(C)C)o1`, the molecule was classed as inactive in [1], in assay [2], in [3], in assay [4] and in [5].

As for `CCCCCCOc1ccc(O)cc1`, the AC50 in assay [1] was 69.5 µM (active). Besides, the molecule was called inactive in [2], in assay [3], in assay [4] and in assay [5].

Regarding `O=C(O)c1ccccc1O`, the molecule was classed as inactive in assay [1], in assay [2], in assay [3], in assay [4] and in [5].

`COC(=O)c1ccc(C(=O)OC)cc1`: the outcome in assay [1], in assay [2], in assay [3], in [4], in [5] and in assay [6] was inactive. Moreover, the call in assay [7], in assay [8] and in assay [9] was inactive.

For the molecule `CCCC1CCC(=O)CC1`, the molecule was classed as inactive in assay [1], in assay [2], in [3], in assay [4] and in assay [5].

With `Cc1cccc(O)c1`, the result in assay [1], in assay [2], in assay [4] and in assay [5] was inactive.

As to `OC[C@@H](O)[C@H](O)[C@@H](O)[C@@H](O)CO`, the molecule was called inactive in assay [1], in assay [2], in assay [3], in assay [4] and in assay [5].

With `CCCCCCCCCCCCOCCOS(=O)(=O)O`, the AC50 in [1] was 11 µM (active). Moreover, the result in [2], in assay [4] and in assay [5] was inactive.

With `CC(=O)c1ccc(O)cc1`, the call in assay [1], in assay [2], in assay [3], in assay [4] and in assay [5] was inactive.

As for `CCCc1ccc(N)cc1`, the call in assay [1], in [2], in [3], in assay [4] and in assay [5] was inactive.

In the case of `CC(=O)OC/C=C(C)/C=C/C=C(C)/C=C/C1=C(C)CCCC1(C)C`, the molecule was classed as inactive in [1], in assay [3], in assay [4] and in assay [5]. Moreover, the concentration at half-maximal activity (AC50) in [2] was 27.5 µM (active).

Turning to `CCC(C)COC(=O)CC(C)C` (stereo unspecified), the result in [1], in assay [2], in assay [3], in [4] and in assay [5] was inactive.

On to `CC(C)(C)c1cccc(O)c1`, for which the call in assay [1], in assay [2], in assay [3], in assay [4], in assay [5] and in [10] was inactive. Further, the result in [11], in assay [12], in [13], in assay [14], in [15] and in assay [16] was inactive.

On to `COC(=O)C(C)Oc1ccc(Oc2ncc(C(F)(F)F)cc2Cl)cc1` (stereo unspecified), for which the outcome in assay [1], in assay [2], in assay [3], in [4] and in assay [5] was inactive.

In the case of `CC(C)C(=O)c1ccccc1`, the result in [1], in assay [2], in assay [3], in assay [4] and in assay [5] was inactive.

For `CCCCCCCC(=O)N(C)C`, the result in assay [1], in [2], in assay [3], in [4] and in assay [5] was inactive.

Regarding `C=CCCCCCCCCC(=O)OCC`, the molecule was called inactive in [1], in assay [2], in [3], in assay [4] and in [5].

On to `C=CC(C)CCCC(C)(C)O` (stereo unspecified), for which the call in assay [1], in assay [3], in [4] and in assay [5] was inactive.

For the molecule `[Na+]`, the outcome in [1], in assay [3], in [4] and in assay [5] was inactive.

Consider `[O-]/[N+](=N\O)c1ccccc1`, for which the outcome in [1], in [4] and in assay [5] was inactive.

As to `C=CC(O)CCCCC` (stereo unspecified), the molecule was called inactive in assay [2], in [3], in assay [4] and in assay [5].

Regarding `C#C[C@]1(O)CC[C@H]2[C@@H]3CCc4cc(O)ccc4[C@H]3CC[C@@]21C`, the AC50 in assay [2] was 35.3 µM (active); in assay [3], 18.2 µM (active); in [10], 364 nM (active); in assay [11] it was 369 nM (active); in assay [16] it was 372 nM (active). Besides, the outcome in [2], in [3], in [4], in assay [5], in [12] and in assay [14] was inactive. For the same molecule, the molecule was classed as inactive in assay [15], in assay [6], in assay [7], in assay [8] and in [9].

As to `CCCCCCCCCOS(=O)(=O)O`, the call in assay [1], in assay [4] and in assay [5] was inactive.

`CC(=O)OC(C)(C)C1CC=C(C)CC1` (stereo unspecified): the molecule was called inactive in assay [1], in assay [4] and in assay [5].

In the case of `CCCC(O)C(CC)CO` (stereo unspecified), the outcome in [1], in assay [3], in [4] and in assay [5] was inactive.

For the molecule `CC(C)(C)C1CCC(O)CC1` (stereo unspecified), the call in assay [1] and in assay [3] was inactive.

Turning to `CC(C)(C)c1ccc(S)cc1`, the molecule was called inactive in [1], in [4] and in assay [5].

Turning to `CC(=O)OC(C)(C)C`, the call in assay [1], in [2] and in assay [5] was inactive.
